The source of these data is PubChem BioAssay (EPA / NIEHS).

Calls of active or inactive are those of the source. The calls were made as follows: active = hit-call score of the fitted dose curve at least 0.9, where 1 is the maximum; inactive = score below 0.9.

A short description of the assay: ATG_M_06_CIS: Attagene CIS-FACTORIAL HepG2 Assay for M06 Transcription Factor (Internal Marker) (AID 2282950). To be noted: HepG2 Attagene CIS-FACTORIAL M06 internal marker reporter; actives raise or lower the signal. How it is done:
ATG_CIS is a cell-based, multiplexed-readout assay that uses HepG2, a human liver cell line, with measurements taken at 24 hours after chemical dosing in a 24-well plate.ATG_M_06_CIS is one of 52 assay component(s) measured or calculated from the ATG_CIS assay. It is designed to make measurements of mRNA induction, a form of inducible reporter, as detected with fluorescence intensity signals by Reverse transcription polymerase chain reaction (RT-PCR) and Capillary electrophoresis technology.Data from the assay component ATG_M_06_CIS was analyzed into 1 assay endpoint. This assay endpoint, ATG_M_06_CIS, was analyzed with bidirectional fitting relative to DMSO as the negative control and baseline of activity. Using a type of inducible reporter, measures of mRNA for gain or loss-of-signal activity can be used to understand the background control at the transcription factor-level as they relate to the gene . Furthermore, this assay endpoint can be referred to as a secondary readout, because this assay has produced multiple assay endpoints where this one serves a background control function. To generalize the intended target to other relatable targets, this assay endpoint is annotated to the background measurement intended target family, where the subfamily is internal marker.
Human liver HepG2 cells are transiently transfected with multiple reporter transcription units (MRTUs) in 6-well plates using FuGene 6 reagent (Roche; 3 ml FuGene/1 mg DNA). The MRTU constructs are regulated by a cis-regulating element (promoter). […] A major difference between the CIS and TRANS system is that in CIS activities of endogenous TFs are measured, whereas the TRANS assay evaluates changes in activities of exogenous, chimeric NR-Gal4 proteins. […] At the end of 24 hour incubation, total RNA was isolated using TriZol reagent (Invitrogen). The isolated RNA is then reverse-transcribed using oligo(dT) primer and Mo-MLV reverse transcriptase (Invitrogen) with DNAse I (Ambion) treatment for 30 min. The one-tenth of the produced cDNA was amplified by PCR using Taq DNA polymerase (Invitrogen) and two reporter sequence-specific primers. The PCR products were fluorescently labeled by primer extension with 6-arboxyfluorescein (6-FAM) 5'-labeled reporter sequence-specific primer (2 min at 95 C, 20 s at 68 C and 10 min at 72 C) and these products were digested with 5U of HpaI (New England Biolabs) for 2h at 37 C. The fragments were purified using Qiaquick PCR columns (Qiagen), analyzed on an ABI 3130xL genetic analyzer (Applied Biosystems) with peak positions identified by using a set of X-rhodamine (ROX)-labeled MapMarker1000 molecular weight standards (BioVentures). The raw capillary electrophoresis data was processed using Attagraph software (Attagene).
Regarding `CC(C)(N=C=O)c1cccc(C(C)(C)N=C=O)c1`, the compound was classed as inactive.
Next, `O=C1c2ccccc2C(=O)c2c(O)ccc(O)c21`: “inactive”; `CC(C)CCCCCCCCCCCCCCC(=O)O`: “inactive”; `NCCNc1cccc2ccccc12`: “inactive”.
Regarding `CCCCCc1ccco1`, the compound was classed as inactive.
Next, `CC(C)CCCCCCc1ccc(OCCOCCO)cc1`: “inactive”.
Next, `CS(=O)(=O)OCCCCOS(C)(=O)=O`: “inactive”.
Next, `CC(C)=CCCC(C)CCOC=O` (stereo not given): “inactive”; `Clc1cc(Cl)c(-c2c(Cl)c(Cl)cc(Cl)c2Cl)cc1Cl`: “inactive”; `CCCCCCCCC=CCCCCCCCC1=NCCN1CCO`: “inactive”.
Regarding `Cc1c(C2(c3cc(Br)c(O)c(Br)c3C)OS(=O)(=O)c3ccccc32)cc(Br)c(O)c1Br`, the call was inactive.
Next, `Nc1ccc(NCCO)c([N+](=O)[O-])c1`: “inactive”; `CCCCCCC(CO)CCCC` (stereo not given): “inactive”; `Nc1ccc(N)c2c1C(=O)c1ccccc1C2=O`: “inactive”.
On to `Cc1ncc[nH]1`, for which the result was inactive.
Under `Oc1c(Cl)cc(Cl)c(Cl)c1Cc1c(O)c(Cl)cc(Cl)c1Cl` stands “inactive”; under `C=C(C)C(=O)OCC(CC)(COC(=O)C(=C)C)COC(=O)C(=C)C`, “inactive”.
`CS(=O)(=O)c1ccc(C2=C(c3ccccc3)C(=O)OC2)cc1`: the compound was called inactive.
Turning to `C=C(C)C(=O)OCCOCCOCCOC(=O)C(=C)C`, the compound was classed as inactive.
Under `CC(C)(CO)[C@@H](O)C(=O)NCCC(=O)O` stands “inactive”; under `CC[N+](C)(CC)CC`, “inactive”; under `CC(C)(C)OC(=O)c1ccc(O)cc1`, “inactive”.
Under `CC(C)(C)c1ccc(C(=O)O)cc1` stands “inactive”; under `COC(=O)c1ccc(C)cc1C1=NC(C)(C(C)C)C(=O)N1` (stereo not given) (tested in a mixture with another compound), “inactive”; under `CN1C(=O)c2ccccc2C1=O`, “inactive”.
Next, `CC(=O)O[C@@H]1C[C@@H]2CC[C@@]1(C)C2(C)C`: “inactive”; `COc1ccc(CCC(C)=O)cc1`: “inactive”.
In the case of `C=CCOC(=O)CCCCCC`, the call was inactive.
Under `OCC(O)c1ccccc1` (stereo not given) stands “inactive”.
Take `CCCCCCCCCCCCCCN(CCO)CCO`: the result was inactive.
For the compound `CCCCCCCCCCCC(=O)OCC(O)CO` (stereo not given), the call was inactive.
Next, `CCCCCCC(O)CCCCCCCCCCC(=O)O` (stereo not given): “inactive”.
Under `CCCCCCCCCCCCCCCC(=O)OC/C=C(C)/C=C/C=C(C)/C=C/C1=C(C)CCCC1(C)C` stands “inactive”; under `C[C@@H]1CCN(C(=O)[C@H](CCCN=C(N)N)NS(=O)(=O)c2cccc3c2NC[C@H](C)C3)[C@@H](C(=O)O)C1`, “inactive”.
For the compound `CC(=O)CC(=O)Nc1ccc(C)cc1C`, the compound was classed as inactive.
Next, `COS(=O)(=O)O`: “inactive”; `CC(C)=CCCC(C)CC(=O)O` (stereo not given): “inactive”; `CCCCC1CCC(O)CC1` (stereo not given): “inactive”.
As to `CN(C)C(=S)SC(=S)N(C)C`, the result was inactive.
Under `CCOC(=O)CCc1ccccc1` stands “inactive”.
